p53 reactivation: restores transcriptional activity of mutant p53; H1299 p53-A138V BP100-luciferase reporter, luminescence, 24 h; Potency, µM (highest dose often 92.2 µM), inactives show at the highest dose activity change, positive = activation, actives largely listed as activators; hit rate 0.063% among 320,000; AID 504706; further: potency means the concentration at half of the fitted maximal effect; % of control where 0% means no effect; nearly all actives have a fitted effect of over 45% in size
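p53-null H1299 cells stably carrying temperature-sensitive p53-A138V and a BP100-luciferase reporter were pinned with compounds (4-point, 1:5 series) and held 24 hrs at 37 deg C. Luminescence was read 10 min after detection reagent.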
GLP-1R inv ag: acts as inverse agonist at human GLP-1 receptor | Potency, µM (doses to about 38.3 µM), without a hit: at the highest dose activity change, negative = inhibition, usual class: inhibitors | P43220 | hit rate 1.6% among 410,000 | HEK293 GLP-1R CRE-luciferase, luminescence, 24 h; GLP-1R form is constitutively active; further: potency means the concentration at half of the fitted maximal effect; on the % scale 0 is the no-effect control and ±100 the full control effect; nearly all actives have a fitted effect of over 55% in size
Target sequence (P43220 whole entry, looked up): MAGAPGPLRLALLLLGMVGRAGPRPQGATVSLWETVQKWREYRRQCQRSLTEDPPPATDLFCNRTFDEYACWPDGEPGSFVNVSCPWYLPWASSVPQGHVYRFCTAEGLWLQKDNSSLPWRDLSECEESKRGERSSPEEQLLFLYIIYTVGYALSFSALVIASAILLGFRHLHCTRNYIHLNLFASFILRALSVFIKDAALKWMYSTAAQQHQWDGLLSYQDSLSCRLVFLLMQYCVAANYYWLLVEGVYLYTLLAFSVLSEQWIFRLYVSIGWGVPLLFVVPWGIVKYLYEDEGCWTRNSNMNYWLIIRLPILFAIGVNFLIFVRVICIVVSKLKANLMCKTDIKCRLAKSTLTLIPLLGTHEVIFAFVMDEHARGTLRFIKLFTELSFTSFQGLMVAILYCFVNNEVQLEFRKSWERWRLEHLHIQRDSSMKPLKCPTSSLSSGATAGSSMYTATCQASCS
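Luminescence readout: a drop in cAMP-driven luciferase signal flags inverse agonism at a constitutively active GLP-1R stably expressed in HEK293. Compound exposure lasted 24 hr at 37 deg C, 5% CO2.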
GLP-1R agonist: agonists of human GLP-1 receptor | P43220 | HEK293 GLP-1R CRE-luciferase, luminescence, 4-6 h; cells express a hypersensitive GLP-1R form | Potency, µM (titrated, usually from 45.6 µM), for inactives: at the top dose activation, usual class: activators | hit rate 0.007% among 380,000 | AID 624172; further: potency means the concentration at half of the fitted maximal effect; % of control where 0% means no effect
LDHA block: LDHA (human) enzyme inhibition; P00338; purified LDHA, NADH/diaphorase-resazurin fluorescence; active compounds read low; activity change, % (values are at about 110 or 230 µM); hit rate 0.15% among 480,000; in the data active means activity change below about -30%; inconclusive means mostly about -25% to -30%;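 further: plate controls were DMSO wells for no effect and wells without enzyme for full effect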
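Human LDH5 (2 nM) was incubated with 0.06 mM NADH and 0.2 mM pyruvate for 5 min at room temperature in Tris pH 7.4. Remaining NADH was coupled through diaphorase/resazurin, and resorufin fluorescence was read at 0 and 20 min.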
ClpP mod: qHTS Assay for Activators of ClpP; hit rate 1.9% among 340,000; purified B. subtilis ClpP, FRET peptide cleavage, 20 min; Potency, µM (series often up to 57.5 µM), for the others: top-dose activity change, negative = active; ATP-dependent Clp protease proteolytic subunit (Bacillus subtilis (strain 168)), P80244; active means well fitted falling curve with a large enough effect; inconclusive means small, poorly fitted or top-dose-only effect; inactive means no such curve, though single readings can be large or run the other way; further: potency means the concentration at half of the fitted maximal effect; the source files actives as falling curves though it sought activators and does not explain the sign; nearly all actives have a fitted effect of over 65% in size
Target sequence (P80244 whole entry, looked up): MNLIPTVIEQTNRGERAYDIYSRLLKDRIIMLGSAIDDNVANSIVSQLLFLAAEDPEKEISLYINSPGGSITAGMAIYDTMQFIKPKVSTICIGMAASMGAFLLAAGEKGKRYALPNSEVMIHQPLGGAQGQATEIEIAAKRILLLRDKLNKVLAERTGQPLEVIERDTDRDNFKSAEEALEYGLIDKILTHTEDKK
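Buffer: 100 mM Tris/HCl pH8, 100 mM KCl, 0.05% low protease BSA, 2.5% glycerol, 0.01% Tween-20. ClpP 10 microg/mL final; 20 min RT; delta FRET normalized to ADEP and DMSO controls.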
GLP1R cytotox: cytotoxicity counter-screen for GLP-1 receptor inverse agonists; HEK293 cAMP-luciferase reporter cells, luminescence, 24 h; Potency, µM (doses to about 38.3 µM), for inactives: at the top dose activity change, negative = inhibition, most hits filed as inhibitors; hit rate 0.13% among 410,000; AID 624418;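 further: loss of luciferase light is scored as toxicity; potency means the concentration at half of the fitted maximal effect; on the % scale 0 is the no-effect control and ±100 the full control effect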
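Compound-treated cells are incubated 24 hr at 37 deg C under 5% CO2 after a 12 hour attachment period, then luciferase detection reagent is added and luminescence is measured following 12 min at room temperature; lowered signal indicates toxicity.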
* = called active by the depositor; u = inconclusive; x = no result given. Hits are enriched below; roughly 2.9% of the tested compounds scored in any of these assays. Unless noted, the call rests on the fitted dose curve; in most records, active means well fitted curve in the direction sought with a large enough effect; inconclusive means small, poorly fitted or top-dose-only effect, or another doubt; inactive means no such curve, though single readings can be large; an effect the other way counts as inactive or inconclusive.

SMILES	p53 reactivation	GLP-1R inv ag	GLP-1R agonist	LDHA block	ClpP mod	GLP1R cytotox
Fc1ccc(/C=N/Nc2ccccc2Cl)cc1F	x	x	x	13	x	x
O=C(COC(=O)CCCN1C(=O)c2cccc3cccc(c23)C1=O)Nc1cccc(C(F)(F)F)c1	-7%	-11%	-1%	1	28µM*	11%
COc1cccc(NC(=O)CN2C(=O)COc3ccc(S(=O)(=O)N4CCC(C)CC4)cc32)c1	14%	u	-1%	1	0%	-18%
CN1CCC(N(C)CC(=O)Nc2ccc3c(c2)OC(F)(F)O3)CC1	-3%	u	6%	-34*	x	-5%
COc1ccc(NC(=O)COC(=O)C23CC4CC(CC(O)(C4)C2)C3)cc1Cl	u	-8%	-5%	-2	1%	5%
COc1cc(-c2nc(C(N)=O)c3c(n2)n(-c2cccc(C)c2)c(=O)n3C)cc(OC)c1OC	x	11%	-1%	-4	22µM*	-3%
CCC(Oc1ccc(F)cc1)C(=O)Nc1cc(-c2ccc(C)cc2)no1 (centres undefined)	x	u	x	1	-2%	4%
COC(=O)c1[nH]c2ccc(C)cc2c1NS(=O)(=O)c1ccc(F)c(C)c1	-4%	10µM*	4%	-2	-4%	-3%
Cc1nc(-c2ccc(C)c(N3CCN(C(=O)Nc4cccc(Cl)c4C)CC3)c2)no1	x	4.5µM*	-4%	-1	-1%	0%
CC(=O)c1c(C)[nH]c(C(=O)COc2ccc3ccc(=O)oc3c2)c1C	-3%	-20%	1%	-1	32µM*	3%
CC(C)C(NCC(=O)Nc1ccccc1C(=O)NC1CC1)c1ccccc1 (centres undefined)	-5%	10µM*	9%	-6	x	-19%
COC(=O)c1ccc(COC(=O)CCc2nc(-c3ccccc3)c(-c3ccccc3)o2)cc1	6%	-7%	6%	-5	32µM*	-4%
COC(=O)c1ccc(-c2nc(CN3CCC(C(=O)N4CCOCC4)CC3)c(C)o2)cc1	2%	19%	1%	-6	7.9µM*	11%
O=C(CNCCN1CCOCC1)Nc1ccccc1Sc1ccccc1	0%	3%	15%	-31*	x	-8%
CSCCC(NS(=O)(=O)c1cccc(C(F)(F)F)c1)C(=O)Nc1ccccc1N1CCCC1 (centres undefined)	-2%	10µM*	-16%	-1	-3%	-16%
CC(C)NC(=O)CSc1nc2ccccc2n1-c1ccccc1	-8%	u	24%	16	1%	-11%
CCCN(C(=O)C1CCN(S(=O)(=O)c2ccc(OC)c(OC)c2)CC1)C1CCS(=O)(=O)C1 (centres undefined)	6%	-7%	12%	-6	14µM*	15%
CN1CCN(CCCNC(=O)c2cn(C3CCCCC3)c(=O)c3c2c2ccccc2n3C)CC1	2%	u	0%	0	u	-6%
C#CC1(O)CCC2C3CCC4=C(CCC(=O)C4)C3CCC21C (centres undefined)	x	27%	16%	-2	1%	-2%
COc1ccc(-c2noc(CCCC(=O)NCc3ccco3)n2)cc1OC	2%	13%	17%	-3	28µM*	-10%
CCc1c(C)c2ccc(O)c(CN(C)C)c2oc1=O	-1%	73%	18%	5	-34%	376%
COc1ccc(-n2c(SCC(=O)Nc3ccccc3)nnc2-c2ccoc2C)cc1	x	u	2%	-6	-2%	17%
CC(C)COc1ccc(C(=O)OC2CC(C)(C)OCC2CN(C)C)cc1 (centres undefined)	1%	u	-4%	-2	20µM*	-23%
COCCNC(=O)c1ccc2c(c1)NC(=O)C(CS(=O)(=O)Cc1ccc(F)cc1Cl)N2 (centres undefined)	x	3%	x	2	16µM*	-8%
CC(C)(C)c1ccc2cccc(F)c2n1	x	6%	1%	-5	-1%	0%
SMILES	p53 reactivation	GLP-1R inv ag	GLP-1R agonist	LDHA block	ClpP mod	GLP1R cytotox
CCN(CC)S(=O)(=O)c1ccc(NC(=O)c2cc(-c3cccs3)nc3ccccc23)cc1	4%	-4%	-12%	-6	28µM*	12%
CC(=O)Oc1ccc(Cn2c(C)c(C(=O)N(C)Cc3ccc(F)cc3)sc2=O)cc1	x	-10%	10%	-1	1%	-17%
Cc1ccc(-n2ncc(Br)c(Br)c2=O)cc1	-9%	u	-8%	-1	1%	u
O=C(CN(c1ccc(F)cc1)S(=O)(=O)c1ccc2c(c1)OCCO2)NCc1ccccc1	7%	-3%	10%	-13	-1%	13%
COc1ccc2nc(/C=N/NC(=O)[C@H](CCSC)NC(=O)OC(C)(C)C)ccc2c1	-9%	10%	22%	-1	8.9µM*	-6%
CCCCCCN1C[C@H](n2cc(-c3ccc(F)cc3)nn2)[C@@H](O)C[C@@H]1c1ccccc1	x	-19%	-3%	-2	-1%	3%
O=C(O)c1cccc(N2CCCC2)c1	25%	7%	-5%	6	28µM*	7%
O=C1C=C(C2OC(CO)C(O)C2O)C(=O)N1 (centres undefined)	x	-1%	4%	-3	-1%	-2%
CC(=O)c1ccc(OCCCN2CCCCC2)cc1	3%	4%	-3%	-32*	3%	-1%
CCN(CC)c1ccc(NC(=O)CN2CCN(c3ccc(F)cc3)CC2)cc1	-4%	10µM*	-1%	0	-1%	-3%
C=CCNC(=O)c1onc(CSc2ccc(F)c(F)c2)c1C(=O)O	0%	u	-2%	-5	-1%	1%
COc1ccc2oc(C(=O)OCC(=O)Nc3ccc(C)c(S(=O)(=O)N4CCOCC4)c3)c(C)c2c1	x	5%	6%	-13	4%	0%
CCOc1ccc(NC(=O)CCc2c[nH]c3ccccc23)cc1	x	x	x	0	x	x
CC(=O)NC1=C(Nc2ccc(N(C)C)cc2)C(=O)c2ccccc2C1=O	u	4µM*	-1%	8	0%	u
CN1CCN(CCCNC(=O)Cn2c(-c3cccs3)cc3cc(Cl)ccc32)CC1	x	-24%	x	-3	32µM*	-20%
Cc1cc(C)nc(Nc2ccc(N3CCOCC3)cc2)n1	u	0%	-5%	0	18%	1%
CCOc1ccccc1Cn1c(=O)oc2ccc(C)cc21	-11%	u	1%	-5	25µM*	29%
Cc1ccc(Oc2nc(-c3ccccc3)ncc2S(C)(=O)=O)cc1	0%	17%	4%	-4	-3%	5%
O=C(NNc1c2ccccc2nc2ccccc12)c1ccc(Cl)cc1	-4%	8%	18%	1	x	-8%

Screening results (PubChem)
